# Data as given in PubChem BioAssay (EPA / NIEHS).
# Records with an inconclusive call do not appear. Calls of active or inactive are those of the source. How the source made its calls, unless noted: active means hit-call score of the fitted dose curve at least 0.9, where 1 is the maximum; inactive means score below 0.9.
# Columns and labels:
# [1] = ACEA_ER_80hr: ACEA Biosciences xCELLigence Real-Time Cell Analysis on Estrogen Receptor Agonism for Proliferation (AID 2282667; active means hit-call score of the fitted dose curve at least 0.9, where 1 is the maximum); conditions: T47D proliferation, impedance (xCELLigence), 80 h
# Summary of the method: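 Cell-growth kinetics were measured by impedance in T47D cells treated continuously with compound (top 100 uM final, 1:4 steps, 8 points). Activity at 80 h was scored as signal gain over the DMSO baseline.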
# [2] = ATG_CRE_CIS: Attagene CIS-FACTORIAL HepG2 Assay for human cAMP Responsive Element (CRE) binding protein 3 (AID 2282926); conditions: HepG2 CRE cis-reporter, Attagene multiplexed mRNA; actives raise or lower the signal
# Summary of the method: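 Cells carrying cis-regulated reporter constructs respond through their own endogenous factors. After 24 h treatment, RNA is reverse-transcribed, amplified, labelled and sized by capillary electrophoresis; up- and down-regulation are both scored against vehicle.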
# [3] = biological target: CCAAT/enhancer-binding protein beta (Homo sapiens) (UniProt P17676); assay: ATG_C_EBP_CIS: Attagene CIS-FACTORIAL HepG2 Assay for human CCAAT/Enhancer Binding Protein (C/EBP) beta (AID 2282927); conditions: HepG2 Attagene cis-factorial transcription factor reporter; actives raise or lower the signal
# CCAAT/enhancer-binding protein beta (Homo sapiens), sequence (P17676 whole entry, looked up): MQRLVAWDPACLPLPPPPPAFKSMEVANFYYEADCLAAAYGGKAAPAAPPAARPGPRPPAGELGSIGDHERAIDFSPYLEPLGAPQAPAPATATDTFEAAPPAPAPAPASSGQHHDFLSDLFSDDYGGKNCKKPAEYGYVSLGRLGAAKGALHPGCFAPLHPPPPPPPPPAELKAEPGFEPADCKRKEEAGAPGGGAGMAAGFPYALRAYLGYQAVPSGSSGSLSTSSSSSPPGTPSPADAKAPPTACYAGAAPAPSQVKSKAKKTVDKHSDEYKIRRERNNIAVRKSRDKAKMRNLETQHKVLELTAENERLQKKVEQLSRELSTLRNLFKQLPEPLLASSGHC
# Summary of the method: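 Changes in reporter mRNA, rather than exogenous chimeric receptor activity, reflect native C/EBP signalling in transfected HepG2 cells dosed for 24 h; transcripts are detected by RT-PCR and capillary electrophoresis.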
# [4] = ATG_DR4_LXR_CIS: Attagene CIS-FACTORIAL HepG2 Assay for human Liver X Receptor (LXR), DR4 submotif (AID 2282929); conditions: HepG2 Attagene DR4 cis-reporter, mRNA transcription; actives raise or lower the signal
# Summary of the method: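 Total RNA from 24 h-treated, MRTU-transfected HepG2 cells underwent reverse transcription, PCR, fluorescent primer extension and restriction digestion before capillary electrophoresis. Both increases and decreases in reporter signal were fitted against DMSO.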
# [5] = biological target: Aryl hydrocarbon receptor (Homo sapiens) (UniProt P35869); assay: ATG_Ahr_CIS: Attagene CIS-FACTORIAL HepG2 Assay for human Aryl Hydrocarbon Receptor (Ahr) (AID 2282930); conditions: HepG2 AhR cis-factorial reporter transcription; actives raise or lower the signal
# Aryl hydrocarbon receptor (Homo sapiens), sequence (P35869 whole entry, looked up): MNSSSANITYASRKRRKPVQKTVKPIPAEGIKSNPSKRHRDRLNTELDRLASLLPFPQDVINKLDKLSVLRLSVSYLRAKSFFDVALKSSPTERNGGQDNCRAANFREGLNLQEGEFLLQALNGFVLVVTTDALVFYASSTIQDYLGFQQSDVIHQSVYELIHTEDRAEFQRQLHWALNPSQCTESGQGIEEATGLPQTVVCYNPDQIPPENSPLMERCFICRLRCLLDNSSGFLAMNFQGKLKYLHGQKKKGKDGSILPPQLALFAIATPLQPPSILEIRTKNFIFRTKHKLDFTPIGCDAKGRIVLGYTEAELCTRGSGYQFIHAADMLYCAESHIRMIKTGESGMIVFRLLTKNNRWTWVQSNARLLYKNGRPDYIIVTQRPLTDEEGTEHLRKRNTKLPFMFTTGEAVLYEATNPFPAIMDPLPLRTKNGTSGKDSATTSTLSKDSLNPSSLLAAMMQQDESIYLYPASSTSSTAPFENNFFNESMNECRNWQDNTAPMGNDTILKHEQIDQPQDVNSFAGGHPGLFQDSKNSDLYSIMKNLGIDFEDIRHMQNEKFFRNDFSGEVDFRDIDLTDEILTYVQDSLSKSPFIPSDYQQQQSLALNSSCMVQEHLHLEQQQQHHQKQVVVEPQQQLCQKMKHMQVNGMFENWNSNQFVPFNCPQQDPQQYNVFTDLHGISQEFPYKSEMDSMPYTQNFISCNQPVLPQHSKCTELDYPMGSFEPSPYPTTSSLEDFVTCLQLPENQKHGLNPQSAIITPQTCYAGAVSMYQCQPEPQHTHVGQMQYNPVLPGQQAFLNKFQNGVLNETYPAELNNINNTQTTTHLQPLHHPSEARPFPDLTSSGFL
# Summary of the method: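 HepG2, transient MRTU (cis) transfection, 24 h exposure. RNA → cDNA → PCR → 6-FAM primer extension → HpaI 2 h 37 C → CE. Fit: bidirectional, DMSO baseline.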
# [6] = ATG_AP_1_CIS: Attagene CIS-FACTORIAL HepG2 Assay for human Activator Protein 1 (AP-1) (AID 2282931); conditions: HepG2 Attagene cis-factorial AP-1 reporter mRNA; actives raise or lower the signal
# Summary of the method: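 HepG2, transient cis-reporter transfection; 24 h; readout RT-PCR/CE fluorescence; DMSO baseline, gain and loss fitted.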
# [7] = ATG_BRE_CIS: Attagene CIS-FACTORIAL HepG2 Assay for human Bone Morphogenetic Protein (BMP) Response Element (BRE) (AID 2282933); conditions: HepG2 BMP response element reporter, Attagene transcription factor profiling; actives raise or lower the signal
# Summary of the method: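 Gain- or loss-of-signal was derived by bidirectional fitting against DMSO controls. The signal came from reporter mRNA, measured by RT-PCR and capillary electrophoresis, in HepG2 cells transiently carrying multiple reporter units and dosed for 24 h.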
# [8] = biological target: Retinoic acid receptor alpha (Homo sapiens) (UniProt P10276); assay: ATG_DR5_RAR_CIS: Attagene CIS-FACTORIAL HepG2 Assay for human Retinoic Acid Receptor Alpha (RARE), DR5 submotif (AID 2282934); conditions: HepG2 Attagene cis-factorial RARE DR5 reporter, mRNA; actives raise or lower the signal
# Retinoic acid receptor alpha (Homo sapiens), sequence (P10276 whole entry, looked up): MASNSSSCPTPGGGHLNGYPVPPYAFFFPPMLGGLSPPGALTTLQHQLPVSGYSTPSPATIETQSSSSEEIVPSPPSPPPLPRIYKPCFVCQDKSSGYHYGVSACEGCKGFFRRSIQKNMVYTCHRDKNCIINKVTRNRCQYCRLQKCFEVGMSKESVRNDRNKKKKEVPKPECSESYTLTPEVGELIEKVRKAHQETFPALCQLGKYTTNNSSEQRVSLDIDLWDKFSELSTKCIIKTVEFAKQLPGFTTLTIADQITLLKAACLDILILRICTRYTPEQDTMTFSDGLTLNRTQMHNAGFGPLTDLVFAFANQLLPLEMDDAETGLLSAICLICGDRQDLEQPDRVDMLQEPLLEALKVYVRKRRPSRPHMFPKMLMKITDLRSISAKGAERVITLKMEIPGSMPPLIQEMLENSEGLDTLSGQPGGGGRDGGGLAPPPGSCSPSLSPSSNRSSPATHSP
# Summary of the method: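 HepG2, transient cis-reporter transfection, 24 h exposure. mRNA readout: RT-PCR, FAM label, HpaI cut, capillary electrophoresis. DMSO baseline, gain/loss fitting.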
# [9] = biological target: Transcription factor E2F1 (Homo sapiens) (UniProt Q01094); assay: ATG_E2F_CIS: Attagene CIS-FACTORIAL HepG2 Assay for human E2F Transcription Factor 1 (AID 2282935); conditions: HepG2 Attagene cis-reporter, E2F reporter RNA transcripts; actives raise or lower the signal
# Transcription factor E2F1 (Homo sapiens), sequence (Q01094 whole entry, looked up): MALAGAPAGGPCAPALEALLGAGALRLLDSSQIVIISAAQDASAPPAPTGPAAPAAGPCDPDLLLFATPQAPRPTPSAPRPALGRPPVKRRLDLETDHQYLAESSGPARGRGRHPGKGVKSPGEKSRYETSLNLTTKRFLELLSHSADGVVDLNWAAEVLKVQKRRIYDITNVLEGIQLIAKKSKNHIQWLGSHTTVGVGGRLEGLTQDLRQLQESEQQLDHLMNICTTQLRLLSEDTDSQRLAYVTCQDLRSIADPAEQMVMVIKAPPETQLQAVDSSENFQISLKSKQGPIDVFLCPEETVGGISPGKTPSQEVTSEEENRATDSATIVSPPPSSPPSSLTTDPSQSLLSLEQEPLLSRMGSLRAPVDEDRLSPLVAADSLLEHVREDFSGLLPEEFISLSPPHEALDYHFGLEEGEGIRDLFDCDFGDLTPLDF
# Summary of the method: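 Gain or loss of reporter transcript, fitted against DMSO, reflects E2F1-driven transcription. Transiently transfected HepG2 dosed 24 h before RNA isolation. Quantified by fluorescent RT-PCR products separated by capillary electrophoresis.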
# [10] = ATG_E_Box_CIS: Attagene CIS-FACTORIAL HepG2 Assay for human Enhancer Box (E-box) (AID 2282936); conditions: HepG2 E-box cis-reporter transcription, actives raise or lower the signal
# Summary of the method: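 E-box-driven reporter transcripts measured in transiently transfected HepG2 after 24 h exposure: RNA reverse-transcribed, PCR-amplified, fluorescently labelled, digested and resolved by capillary electrophoresis. Gain or loss relative to DMSO.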
# [11] = ATG_EGR_CIS: Attagene CIS-FACTORIAL HepG2 Assay for human Early Growth Response 1 (EGR1) (AID 2282938); conditions: HepG2 Attagene CIS-FACTORIAL EGR reporter mRNA; actives raise or lower the signal
# Summary of the method: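 After a 24 h treatment of transiently transfected HepG2 cells, total RNA was reverse-transcribed and reporter sequences PCR-amplified, labelled and run on capillary electrophoresis. Reporters sit under cis-regulatory promoters sensing endogenous factors.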
# [12] = ATG_Ets_CIS: Attagene CIS-FACTORIAL HepG2 Assay for human Erythroblast Transformation Specific (ETS) (AID 2282941); conditions: HepG2 ETS cis-reporter transcription, actives raise or lower the signal
# Summary of the method: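 Multiplexed reporter transcript profiling: HepG2, 24 h treatment, total RNA to cDNA, PCR, 6-FAM labelling, HpaI cut, capillary electrophoresis. Gain- or loss-of-signal fitted against DMSO.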
# [13] = biological target: Hepatocyte nuclear factor 3-beta (Homo sapiens) (UniProt Q9Y261); assay: ATG_FoxA2_CIS: Attagene CIS-FACTORIAL HepG2 Assay for human Forkhead box A2 (FOXA2) (AID 2282942); conditions: HepG2 cis-reporter transcription factor activity, 24 h; actives raise or lower the signal
# Hepatocyte nuclear factor 3-beta (Homo sapiens), sequence (Q9Y261 whole entry, looked up): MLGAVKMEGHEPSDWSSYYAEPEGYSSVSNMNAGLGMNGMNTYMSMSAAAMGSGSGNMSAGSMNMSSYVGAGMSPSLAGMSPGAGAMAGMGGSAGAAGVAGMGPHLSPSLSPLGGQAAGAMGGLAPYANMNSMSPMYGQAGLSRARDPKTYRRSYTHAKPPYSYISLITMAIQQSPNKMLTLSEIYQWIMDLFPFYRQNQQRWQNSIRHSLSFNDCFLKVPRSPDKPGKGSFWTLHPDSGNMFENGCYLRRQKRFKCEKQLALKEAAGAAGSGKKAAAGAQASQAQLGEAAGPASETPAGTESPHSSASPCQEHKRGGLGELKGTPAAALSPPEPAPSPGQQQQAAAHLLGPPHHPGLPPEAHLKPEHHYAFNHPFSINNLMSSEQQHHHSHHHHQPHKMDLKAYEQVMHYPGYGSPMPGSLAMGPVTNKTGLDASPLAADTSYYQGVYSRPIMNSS
# Summary of the method: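 24 h dosing of HepG2 bearing cis-reporter constructs; mRNA readout by RT-PCR/CE fluorescence; bidirectional fit, DMSO baseline.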
# [14] = ATG_FoxO_CIS: Attagene CIS-FACTORIAL HepG2 Assay for human Forkhead box O (FoxO) (AID 2282943); conditions: HepG2 Attagene cis-reporter, FoxO element, mRNA; actives raise or lower the signal
# Summary of the method: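 Human hepatoma HepG2 cells carry transiently introduced reporter transcription units controlled by cis promoter elements. Chemical treatment lasted 24 h, and mRNA signal was compared with DMSO.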
# [15] = ATG_GATA_CIS: Attagene CIS-FACTORIAL HepG2 Assay for human GATA Binding Protein (AID 2282944); conditions: HepG2 GATA cis-element reporter, Attagene multiplex mRNA; actives raise or lower the signal
# Summary of the method: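 DMSO serves as negative control and baseline for bidirectional fitting of reporter mRNA changes. HepG2 cells bearing transiently transfected cis-promoter reporters were exposed 24 h; transcripts detected via RT-PCR and capillary electrophoresis.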
# [16] = ATG_CMV_CIS: Attagene CIS-FACTORIAL HepG2 Assay for human CMV (Internal Marker) (AID 2282928); conditions: HepG2 CMV promoter reporter, transcription factor profiling; actives raise or lower the signal;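 further: endpoint acts as a background internal control marker rather than a target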
# Summary of the method: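 Fluorescence intensity of RT-PCR-derived reporter fragments, resolved by capillary electrophoresis, gives the signal. HepG2 liver cells bearing transfected cis-element reporters were treated 24 h; activity in either direction was fit relative to DMSO-treated controls.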
# [17] = ATG_AP_2_CIS: Attagene CIS-FACTORIAL HepG2 Assay for human Activator Protein 2 (AP-2) (AID 2282932); conditions: HepG2 AP-2 cis-reporter, Attagene transcription factor profiling; actives raise or lower the signal
# Summary of the method: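 Endogenous transcription factor activity is reported through transfected multiplex reporter constructs in HepG2, after 24 h of compound exposure. Transcripts were quantified by RT-PCR and capillary electrophoresis of fluorescent fragments. Bidirectional fit against DMSO.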
# [18] = ATG_M_61_CIS: Attagene CIS-FACTORIAL HepG2 Assay for M61 Transcription Factor (Internal Marker) (AID 2282937); conditions: HepG2 Attagene CIS-FACTORIAL M61 internal marker reporter; actives raise or lower the signal
# Summary of the method: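 Transfect HepG2 with MRTUs; dose 24 h; isolate RNA; reverse-transcribe with DNase I treatment; PCR-amplify, FAM-label and cut with HpaI for 2 h at 37 C; resolve by CE. Bidirectional fitting against DMSO.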
# [19] = ATG_M_19_CIS: Attagene CIS-FACTORIAL HepG2 Assay for M19 Transcription Factor (Internal Marker) (AID 2282939); conditions: HepG2 Attagene CIS-FACTORIAL M19 internal marker reporter; actives raise or lower the signal
# Summary of the method: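 Following a 24 h exposure, RNA from transfected HepG2 cells was reverse-transcribed, PCR-amplified with reporter-specific primers, end-labelled with 6-FAM and HpaI-digested before capillary separation. Values represent gain or loss versus DMSO.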
# [20] = ATG_ERE_CIS: Attagene CIS-FACTORIAL HepG2 Assay for Estrogen Response Element (ERE) (AID 2282940); conditions: HepG2 ERE cis-reporter, Attagene RNA transcript; actives raise or lower the signal
# Summary of the method: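 HepG2, transient cis-reporter units, 24 h exposure. RNA isolated, oligo(dT) RT, reporter-specific PCR, FAM extension, HpaI cut, CE detection. Gain/loss-of-signal vs DMSO.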
smiles,measurement,setting,value
CC=CC(=O)OCC(C)C,outcome,[1],inactive
same,outcome,[2],inactive
same,outcome,[3],inactive
same,outcome,[4],inactive
same,outcome,[5],inactive
same,outcome,[6],inactive
same,outcome,[7],inactive
same,outcome,[8],inactive
same,outcome,[9],inactive
same,outcome,[10],inactive
same,outcome,[11],inactive
same,outcome,[12],inactive
same,outcome,[13],inactive
same,outcome,[14],inactive
same,outcome,[15],inactive
O=C1CCCCCCCCCCC1,outcome,[1],inactive
same,outcome,[2],inactive
same,outcome,[3],inactive
same,outcome,[16],inactive
same,outcome,[5],inactive
same,outcome,[6],inactive
same,outcome,[17],inactive
same,outcome,[7],inactive
same,outcome,[8],inactive
same,outcome,[9],inactive
same,outcome,[10],inactive
same,outcome,[18],inactive
same,outcome,[19],inactive
same,outcome,[20],inactive
same,outcome,[12],inactive
same,outcome,[13],inactive
same,outcome,[14],inactive
same,outcome,[15],inactive
CC1C(C)(C)C2=C(C(=O)CCC2)C1(C)C (centres undefined),outcome,[1],inactive
same,outcome,[2],inactive
same,outcome,[3],inactive
same,outcome,[4],inactive
same,outcome,[5],inactive
same,outcome,[6],inactive
same,outcome,[17],inactive
same,outcome,[7],inactive
same,outcome,[8],inactive
same,outcome,[9],inactive
same,outcome,[10],inactive
same,outcome,[18],inactive
same,outcome,[11],inactive
same,outcome,[19],inactive
same,outcome,[12],inactive
same,outcome,[13],inactive
same,outcome,[14],inactive
same,outcome,[15],inactive
CC=C(C)C=CC=C(C)C,outcome,[1],inactive
same,outcome,[2],inactive
same,outcome,[3],inactive
same,outcome,[4],inactive
same,outcome,[5],inactive
same,outcome,[6],inactive
same,outcome,[17],inactive
same,outcome,[7],inactive
same,outcome,[8],inactive
same,outcome,[9],inactive
same,outcome,[10],inactive
same,outcome,[18],inactive
same,outcome,[11],inactive
same,outcome,[19],inactive
same,outcome,[20],inactive
same,outcome,[12],inactive
same,outcome,[13],inactive
same,outcome,[14],inactive
same,outcome,[15],inactive
C=CC(C)(CCC=C(C)C)OC(=O)C=Cc1ccccc1 (centres undefined),outcome,[1],inactive
same,outcome,[2],inactive
same,outcome,[3],inactive
same,AC50,[4],27.1 µM (active)
same,outcome,[5],inactive
same,AC50,[6],100 µM (active)
same,outcome,[17],inactive
same,outcome,[7],inactive
same,outcome,[8],inactive
same,outcome,[9],inactive
same,outcome,[10],inactive
same,outcome,[11],inactive
same,outcome,[19],inactive
same,AC50,[20],17.7 µM (active)
same,outcome,[13],inactive
same,outcome,[14],inactive
same,outcome,[15],inactive
CC(C)COC(=O)CC(C(=O)OCC(C)C)S(=O)(=O)O (centres undefined),outcome,[1],inactive
same,outcome,[2],inactive
same,outcome,[3],inactive
same,outcome,[4],inactive
same,outcome,[5],inactive
same,outcome,[6],inactive
same,outcome,[17],inactive
same,outcome,[7],inactive
same,outcome,[8],inactive
same,outcome,[9],inactive
same,outcome,[10],inactive
same,outcome,[11],inactive
same,outcome,[19],inactive
same,outcome,[20],inactive
same,outcome,[12],inactive
same,outcome,[13],inactive
same,outcome,[14],inactive
same,outcome,[15],inactive
C=CC(=O)OCC(C)OCC(C)OCC(C)OC(=O)C=C (centres undefined),outcome,[1],inactive
same,outcome,[2],inactive
same,outcome,[3],inactive
same,AC50,[16],77.1 µM (active)
same,outcome,[5],inactive
same,AC50,[6],73.4 µM (active)
same,outcome,[17],inactive
same,outcome,[7],inactive
same,outcome,[8],inactive
same,outcome,[9],inactive
same,AC50,[10],68.6 µM (active)
same,outcome,[18],inactive
same,outcome,[19],inactive
same,outcome,[20],inactive
same,AC50,[12],60.1 µM (active)
same,outcome,[13],inactive
same,AC50,[14],100 µM (active)
same,outcome,[15],inactive
CC(C)c1cccc(C(C)C)c1N,outcome,[1],inactive
same,outcome,[2],inactive
same,outcome,[3],inactive
same,outcome,[16],inactive
same,outcome,[5],inactive
same,outcome,[6],inactive
same,outcome,[17],inactive
same,outcome,[7],inactive
same,outcome,[8],inactive
same,outcome,[9],inactive
same,outcome,[10],inactive
same,outcome,[18],inactive
same,outcome,[20],inactive
same,outcome,[12],inactive
same,outcome,[14],inactive
same,outcome,[15],inactive
